Pf growth 48h: inhibits P. falciparum growth in the first generation, 48 h; P. falciparum luciferase growth in erythrocytes, 48 h; Potency, µM (top dose mostly 28.7 µM), most hits filed as inhibitors; hit rate 5.9% among 310,000
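A one-generation exposure of luciferase-tagged malaria parasites in RPMI 1640/Albumax erythrocyte culture, 37 C and 5% CO2. Inhibition is inferred from decreased luminescence after adding detection reagent.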
NS1 function inh: inhibitors of influenza NS1 protein function. Potency, µM (titrated, usually from 46.1 µM). hit rate 0.4% among 270,000. AID 2326; calls by dose curve; also: actives are rising curves; nearly all actives have a fitted effect of over 50% in size
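Read-out: OD600 growth recovery of NS1-expressing budding yeast. Cells grown overnight at 30C in -URA glucose medium, washed, resuspended and diluted 1:100 in 2% galactose assay medium, pH 6.0. Same strain lacking NS1 served as positive control.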
Pf growth 96h: P. falciparum growth inhibition at 96 hours; hit rate 6.9% among 320,000; AID 504834; P. falciparum luciferase reporter growth, 96 h; Potency, µM (doses to about 28.7 µM), actives largely listed as inhibitors
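Two parasite generations (96 h, 37 C, 5% CO2) of compound exposure in infected erythrocytes (0.05% parasitemia, 2% hematocrit). Luciferase-reporter P. falciparum; decreased luminescence indicates inhibited growth, aimed at apicoplast-acting delayed death.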
Sm TGR inh: inhibitors of Schistosoma mansoni thioredoxin glutathione reductase | Q962Y6 | purified TGR, DTNB reduction, TNB absorbance 405 nm | AID 485364 | Potency, µM (top dose mostly 114 µM), most hits filed as inhibitors | hit rate 3% among 360,000; also: nearly all actives have a fitted effect of over 60% in size
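First, TGR (20 nM dispensed) and NADPH were mixed with compound. Second, a 15 min room-temperature incubation followed. Third, further NADPH and then DTNB were added to start the reaction. Finally, TNB absorbance was monitored kinetically.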
Cycloheximide cs: counter-screen for Shiga toxin inhibitors: cycloheximide protein synthesis inhibition; AID 2314; max response, %; cell reporter, cycloheximide protein synthesis inhibition counterscreen; hit rate 12% among 300,000; in the data active = max response mostly above about 13%, no sharp cut-off; inactive = mostly below about 14%; also: read at 38.3 µM for the half of the compounds with a filed dose
Shiga inhibitor: blocks Shiga toxin action in Vero cells. Vero cells, Shiga toxin protein synthesis inhibition reporter. inhibition, % at 38.7 µM. hit rate 9.2% among 290,000. AID 2315; in the data active = inhibition mostly above about 28%, no sharp cut-off; inactive = mostly below about 43%
Large screens that a line does not name were inactive. Shown are actives, neighbours in structure and some others; about 21% of the full set was active somewhere. Unless noted, calls follow the shape of the dose curve; as a rule, active = well fitted curve in the direction sought with a large enough effect; inconclusive = small, poorly fitted or top-dose-only effect, or another doubt; inactive = no such curve, though single readings can be large; an effect the other way counts as inactive or inconclusive.

O=C1CN(S(=O)(=O)c2ccc(Cl)cc2)c2ccccc2N1	none
CN(C)S(=O)(=O)c1cccc(C(=O)NCCc2ccccc2)c1	Cycloheximide cs 48.3, Shiga inhibitor 72.1
COc1ccc(Cl)cc1NC(=O)CN1CCN(S(=O)(=O)N2CCOCC2)CC1	none
O=C(NCC1CCCCC1)c1cc(Br)ccc1Cl	none
CC(OC(=O)c1ccccc1NCCO)C(=O)NCC(=O)Nc1ccc(F)c(F)c1F (stereo unspecified)	Pf growth 48h inconclusive
CCSc1nnc2c(n1)OC(c1cc(OC)c(OC)c(OC)c1)Nc1ccccc1-2 (stereo unspecified)	none (no result: Pf growth 48h, NS1 function inh, Pf growth 96h, Cycloheximide cs, Shiga inhibitor)
O=C(O)CCCSc1ccccc1	none (no result: Pf growth 48h, Pf growth 96h, Sm TGR inh, Cycloheximide cs, Shiga inhibitor)
Nc1sccc1C(=O)c1ccc(Cl)cc1	Pf growth 96h inconclusive, Cycloheximide cs 24
OCCC1CN(Cc2cnc(-c3ccc(Cl)cc3)nc2)CCN1C1CCCC1 (stereo unspecified)	Pf growth 48h inconclusive, Pf growth 96h inconclusive
COc1ccc2c(c1)nc(SCC(C)O)n2C (stereo unspecified)	Cycloheximide cs 12
COc1ccc2c(c1)CCc1c(C(=O)NCc3cccnc3)noc1-2	Sm TGR inh 28µM, Cycloheximide cs 12
COc1ccccc1Nc1nn2c(=O)c3ccc(C(=O)NCCC4=CCCCC4)cc3nc2s1	none (no result: Pf growth 48h, NS1 function inh, Pf growth 96h, Cycloheximide cs, Shiga inhibitor)
COc1ccccc1N(C(=O)CCl)c1cn(C(C)=O)c2ccccc12	Pf growth 48h inconclusive, Pf growth 96h inconclusive, Sm TGR inh 3.2µM
CCC(=O)N1CCN(c2ccc(Cl)cc2NC(=O)c2ccc3c(c2)OCCO3)CC1	Pf growth 48h inconclusive
CC(C)(C)c1ccc(OCc2cnc(Cl)s2)cc1	Cycloheximide cs 35, Shiga inhibitor 75 (no result: Sm TGR inh)
COc1ccccc1C1=NN(C2=NN=C(N)Cc3ncnn32)C(O)(C(F)(F)F)C1 (stereo unspecified)	Pf growth 96h inconclusive (no result: NS1 function inh)
O=[N+]([O-])c1cccc(/C=N/Nc2nc(NCc3ccccc3)nc(N3CCOCC3)n2)c1	Pf growth 48h inconclusive, Pf growth 96h inconclusive
Cc1oc(-c2ccccc2)nc1CS(=O)CC(=O)N1CCc2ccccc2C1 (stereo unspecified)	NS1 function inh inconclusive, Sm TGR inh 3.2µM (no result: Pf growth 48h)
CC(NC(=O)/C(C#N)=C/c1ccc([N+](=O)[O-])o1)c1ccccc1 (stereo unspecified)	Sm TGR inh 1.3µM
Fc1cccc2sc(Nc3nnc(-c4ccccc4)o3)nc12	Cycloheximide cs 27, Shiga inhibitor 46
CC(C)Cc1nnc(NC(=O)CCC(=O)NC2CCCC2)s1	Pf growth 48h inconclusive, Pf growth 96h inconclusive
N#Cc1ccccc1CSc1ncccc1C(=O)O	none
CCCN1CCC(=O)N(CCN=[N+]=[N-])CC1	none
Cc1ccc(Nc2nnns2)cc1	none
Cc1cc(NC(=O)CN(C)S(=O)(=O)c2ccc(-c3ccc(=O)[nH]n3)s2)ccc1Br	none
O=C(NCC(O)CO)c1csc(Nc2cccc3ccccc23)n1 (stereo unspecified)	none (no result: Shiga inhibitor)
CC(C)Cc1nnc(NC(=O)CCC(=O)N2CCN(Cc3ccc(F)cc3)CC2)s1	Pf growth 96h inconclusive
Cc1cccc(C(=O)NNC(=O)c2csc(N3CCOCC3)n2)c1C	none (no result: NS1 function inh, Cycloheximide cs, Shiga inhibitor)
C=CCN1C(=O)C(Cc2ccc(F)cc2)S/C1=N/N=C/c1ccco1 (stereo unspecified)	Pf growth 96h inconclusive
Cc1ccc(N(C)S(=O)(=O)c2cccc(C(=O)Nc3nc4ccccc4[nH]3)c2)cc1	Pf growth 48h 12µM, NS1 function inh inconclusive, Pf growth 96h inconclusive, Cycloheximide cs 36, Shiga inhibitor 39
CCc1ccc2c(c1)/C(=C/C(=O)c1cccs1)C(=O)N2	none
CCCCCC(=O)NC(=S)NC1C2CC3CC(C2)CC1C3 (stereo unspecified)	Pf growth 48h 4.7µM, Pf growth 96h 3.7µM, Sm TGR inh inconclusive
CCOCCCNC(=O)/C(C#N)=C/c1ccc(-c2ccc(S(=O)(=O)N3CCOCC3)cc2)o1	Pf growth 96h 13µM, Sm TGR inh inconclusive
CC1=CC(C)(C)n2c(O)c(N=N)c3cc(C)cc1c32	none
C=CCOC(=O)/C(=C/c1cccc2ccccc12)NC(=O)c1ccccc1	Pf growth 96h inconclusive, Cycloheximide cs 66, Shiga inhibitor 92
Cc1ccc(C(O)P(=O)(OCCC(C)C)c2ccc(N(C)C)cc2)cc1 (stereo unspecified)	Pf growth 48h 12µM, Pf growth 96h inconclusive
O=C(Nc1ccc(N2CCCC2)cc1)c1cccc(Cl)c1Cl	Pf growth 96h inconclusive, Cycloheximide cs 24.5, Shiga inhibitor 71.0
CCC1S/C(=N/N=C/c2ccco2)N(Cc2ccccc2)C1=O (stereo unspecified)	Pf growth 48h inconclusive, Pf growth 96h inconclusive, Sm TGR inh 20µM
Cc1cccc(-c2nc(CS(=O)CC(=O)N3CCCCC3)c(C)o2)c1 (stereo unspecified)	Sm TGR inh 35µM (no result: Pf growth 48h)
CC1=CC(C)(C)N2C(=O)C3(C(C#N)=C(N)OC4=C3C(=O)CCC4)c3c(C)c(C)cc1c32 (stereo unspecified)	Sm TGR inh inconclusive
Nc1nc2ccccc2cc1-c1cccs1	Cycloheximide cs 61, Shiga inhibitor 94
O=C(Nc1cc(C(F)(F)F)ccc1N1CCCCC1)c1cccc([N+](=O)[O-])c1	Pf growth 48h 15µM, Pf growth 96h inconclusive
CN(C)S(=O)(=O)c1ccc(Cl)c(C(=O)Nc2nc3ccccc3[nH]2)c1	Pf growth 96h inconclusive (no result: NS1 function inh)
C=CCNC(=O)/C(C#N)=C/c1ccccc1[N+](=O)[O-]	none
O=[N+]([O-])c1cccc(/C=N/Nc2nc(NCc3ccccc3)nc(N3CCOCC3)n2)c1O	Pf growth 48h 6.57µM, Pf growth 96h inconclusive
O=C(NCCc1ccccc1)C1=CCN(S(=O)(=O)c2ccccc2)CC1	Cycloheximide cs 29.7
COc1ccc2c(c1)CCc1c(C(=O)NCC(C)C)noc1-2	Pf growth 96h inconclusive, Cycloheximide cs 39, Shiga inhibitor 178 (no result: NS1 function inh)
Cc1coc(C)c1C(=O)CC1(O)C(=O)N(CCc2ccccc2)c2ccccc21 (stereo unspecified)	Sm TGR inh 14µM (no result: Pf growth 96h)
CN(CC(=O)Nc1cccc(F)c1)C(=O)c1ccccc1-n1cnnn1	Pf growth 48h inconclusive (no result: NS1 function inh, Cycloheximide cs, Shiga inhibitor)
O=C(CSc1nc2c(c(C(F)(F)F)n1)CCc1ccccc1-2)NCc1ccco1	Sm TGR inh inconclusive
COc1ccc2nc(N3CCCC3)c(C#N)cc2c1	Pf growth 96h 8.3µM (no result: Pf growth 48h)
NC(=O)c1ccsc1N	Sm TGR inh 6.3µM
O=S(=O)(c1ccccc1)c1nnn2c1nc(NCc1ccccc1)c1cc(Cl)ccc12	none (no result: Pf growth 48h, NS1 function inh, Pf growth 96h, Cycloheximide cs, Shiga inhibitor)
CC1S/C(=N/N=C/c2ccco2)N(Cc2ccc(F)cc2)C1=O (stereo unspecified)	Sm TGR inh 32µM, Cycloheximide cs 30, Shiga inhibitor 57
COc1ccccc1N1CCN(C(CNS(=O)(=O)c2cccs2)c2cccnc2)CC1 (stereo unspecified)	Pf growth 48h 10µM, Pf growth 96h inconclusive, Sm TGR inh inconclusive

Source: PubChem
